Drawing on the supplement of paper PMC4709259, this text covers mean cell size and cell count for 25 compounds.

Structures can show the parent of a compound that is named as a salt. ± gives the standard deviation.

The subject of test [1] is Jurkat. Description: mean cell size (FSC-A) relative to DMSO control (fraction of control); higher = larger cells. Conditions: 48 h. A digest of the protocol: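 Jurkat cells at 600 cells/µl were incubated for 1 h and then treated for 48h with the Enzo Screen-Well FDA Approved Drug Library v2.0 at 25µM, with DMSO at 0.9% (v/v) final. Compounds that reduced counts below 20% of controls were retested in 10-fold dilutions down to 25nM. Cell count and mean cell size, taken as forward scatter area, were measured by flow cytometry relative to solvent-only controls. Each plate carried 6-12 controls, and values are means of 3 biological replicates.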

The subject of test [2] is Jurkat. The test is described as follows: cell count relative to DMSO control (fraction of control); higher = more cells (less growth inhibition). Conditions: 48 h.

On to `Cc1cn([C@H]2C=C[C@@H](CO)O2)c(=O)[nH]c1=O` [Stavudine] (concentration: 25 µM), for which the mean cell size in test [1] was 1.04 ± 0.06. This compound also showed a cell count in test [2] of 0.764 ± 0.071.
For `CC(C)[C@H](N)C(=O)OCCOCn1cnc2c(=O)nc(N)[nH]c21` [Valacyclovir·HCl] (concentration: 25 µM) the same measures were 0.987 ± 0.03 and 0.332 ± 0.065.
`O=C(O)c1cc(N=Nc2ccc(O)c(C(=O)O)c2)ccc1O` [Olsalazine·Na] (concentration: 25 µM) displayed a mean cell size in test [1] of 0.955 ± 0.036. In test [2], this compound displayed a cell count of 0.611 ± 0.042.
For the compound `CCCCN1CCCCC1C(=O)Nc1c(C)cccc1C` (stereo not given) [Bupivacaine·HCl] (concentration: 25 µM), the mean cell size in test [1] is 0.982 ± 0.02. This compound also yielded a cell count in test [2] of 0.656 ± 0.097.
Consider `CC(C)(C)NC(=O)[C@H]1CC[C@H]2[C@@H]3CC[C@H]4NC(=O)C=C[C@]4(C)[C@H]3CC[C@]12C` [Finasteride] (concentration: 25 µM), for which the mean cell size in test [1] was 0.978 ± 0.046. This compound came in with a cell count in test [2] of 0.684 ± 0.12.
Turning to `NC(N)=Nc1nc(CSCC/C(N)=N/S(N)(=O)=O)cs1` [Famotidine] (concentration: 25 µM), the mean cell size in test [1] was determined as 0.979 ± 0.035. The same compound registered a cell count in test [2] of 1.19 ± 0.12.
Regarding `CC(C)(C)NC[C@H](O)c1ccc(O)c(CO)c1` [Levalbuterol·HCl] (concentration: 25 µM), in test [1], the mean cell size is 0.929 ± 0.03. Moreover, the cell count in test [2] stood at 1.14 ± 0.14.
For `Cn1c(=O)c2[nH]cnc2n(C)c1=O` [Aminophylline] (concentration: 25 µM) the same measures were 0.96 ± 0.035 and 0.984 ± 0.066.
The corresponding values for `CCCCN1C[C@H](O)[C@@H](O)[C@H](O)[C@H]1CO` [Miglustat (N-Butyldeoxynojirimycin·HCl)] (concentration: 25 µM) are 0.9757 ± 0.0093 and 0.81 ± 0.045.
For the compound `Nc1cc(-c2ccncc2)c[nH]c1=O` [Amrinone] (concentration: 25 µM), the mean cell size in test [1] worked out at 0.965 ± 0.031. The cell count in test [2] was 0.256 ± 0.064.
In the case of `CC(=O)N[C@H]1[C@H]([C@H](O)[C@H](O)CO)OC(C(=O)O)=C[C@@H]1NC(=N)N` [Zanamivir] (concentration: 25 µM), in test [1], the mean cell size worked out at 0.993 ± 0.052. The cell count in test [2] was 0.647 ± 0.18.
`OC[C@H]1O[C@@H](O[C@@H]2[C@@H](CO)OC(O)(CO)[C@H]2O)[C@H](O)[C@@H](O)[C@H]1O` (mixture of isomers) [Lactulose] (concentration: 25 µM) yielded a mean cell size in test [1] of 0.938 ± 0.046. Moreover, in test [2], the cell count worked out at 0.56 ± 0.15.
`C=C1/C(=C\C=C2/CCC[C@]3(C)[C@@H]([C@H](C)CCCC(C)(C)O)CC[C@@H]23)C[C@@H](O)C[C@@H]1O` [Calcitriol] (concentration: 25 µM) gave a mean cell size in test [1] of 0.8848 ± 0.0063. The cell count in test [2] was 0.893 ± 0.088.
Regarding `CCc1cc(C(N)=S)ccn1` [Ethionamide] (concentration: 25 µM), the mean cell size in test [1] was found to be 1.05 ± 0.03. Also, the cell count in test [2] was 1.05 ± 0.1.
The corresponding values for `Cc1nc2n(c(=O)c1CCN1CCC(c3noc4cc(F)ccc34)CC1)CCCC2O` (stereo not given) [Paliperidone] (concentration: 25 µM) are 0.985 ± 0.043 and 1.06 ± 0.063.
The corresponding values for `Clc1ccc(CCC(Cn2ccnc2)Sc2c(Cl)cccc2Cl)cc1` (stereo not given) [Butoconazole Nitrate] (concentration: 25 µM) are 0.953 ± 0.05 and 0.953 ± 0.094.
As to `CN(C)C(=O)C(CCN1CCC(O)(c2ccc(Cl)cc2)CC1)(c1ccccc1)c1ccccc1` [Loperamide·HCl] (concentration: 25 µM), the mean cell size in test [1] worked out at 0.988 ± 0.033. Further, in test [2], the cell count was 0.572 ± 0.18.
For the compound `CC(=O)O[C@@]12CO[C@@H]1C[C@H](O)[C@@]1(C)C(=O)[C@H](O)C3=C(C)[C@@H](OC(=O)[C@H](O)[C@@H](NC(=O)OC(C)(C)C)c4ccccc4)C[C@@](O)([C@@H](OC(=O)c4ccccc4)[C@H]21)C3(C)C` [Docetaxel (Taxotere)] (concentration: 25 nM), the mean cell size in test [1] stood at 1.14 ± 0.035. In test [2], this compound displayed a cell count of 0.518 ± 0.052.
Turning to `NC(=O)OCC(COC(N)=O)c1ccccc1` [Felbamate] (concentration: 25 µM), in test [1], the mean cell size is 1.02 ± 0.053. Also, the cell count in test [2] was determined as 0.755 ± 0.16.
For `COc1cc2c(cc1OC)C(=O)C(CC1CCN(Cc3ccccc3)CC1)C2` (stereo not given) [Donepezil·HCl] (concentration: 25 µM) the same measures were 1.032 ± 0.0096 and 0.487 ± 0.13.
`CS(=O)(=O)CCNCc1ccc(-c2ccc3ncnc(Nc4ccc(OCc5cccc(F)c5)c(Cl)c4)c3c2)o1` [Lapatinib Ditosylate] (concentration: 25 µM): the mean cell size in test [1] amounted to 0.924 ± 0.072. The compound further yielded a cell count in test [2] of 0.911 ± 0.14.
For `NNC(=O)c1ccncc1` [Isoniazid] (concentration: 25 µM) the same measures were 0.969 ± 0.022 and 0.925 ± 0.019.
The corresponding values for `CN1CCC[C@H]1c1cccnc1` [Nicotine] (concentration: 25 µM) are 0.936 ± 0.045 and 0.561 ± 0.18.
In test [1], `CCN(CC)CCCC(C)Nc1ccnc2cc(Cl)ccc12` (stereo not given) [Chloroquine Diphosphate] (concentration: 25 µM) registered a mean cell size of 0.947 ± 0.025. Further, the cell count in test [2] is 1.03 ± 0.099.
Regarding `CC(C)(C)NCC(O)c1cc(O)cc(O)c1` (stereo not given) [Terbutaline Hemisulfate] (concentration: 25 µM), the mean cell size in test [1] turned out to be 0.92 ± 0.066. In test [2], this compound had a cell count of 0.503 ± 0.057.
